Results taken from publication PMC10812921, “Transcriptional Coactivator BOB1 (OBF1, OCA-B) Modulates the Specificity of DNA Recognition by the POU-Domain Factors OCT1 and OCT2 in a Monomeric Configuration”.

What was measured:
[1] = biological target: POU1 (OCT1 POU domain) (human, UniProt P14859 260-458); assay: EMSA-SELEX-seq; no BOB1; 20 mM Tris-HCl pH 7.6, 140 mM NaCl, 10% glycerol, 0.5 mM EDTA, 0.05% Triton X-100, 0.1 mg/mL BSA, 0.1 mg/mL poly(dI-dC), 5 mM DTT, room temperature, 20 min; high values mean tight binding; settings: protein: recombinant; dsDNA, one strand shown
POU1 (OCT1 POU domain), sequence (P14859 260-458): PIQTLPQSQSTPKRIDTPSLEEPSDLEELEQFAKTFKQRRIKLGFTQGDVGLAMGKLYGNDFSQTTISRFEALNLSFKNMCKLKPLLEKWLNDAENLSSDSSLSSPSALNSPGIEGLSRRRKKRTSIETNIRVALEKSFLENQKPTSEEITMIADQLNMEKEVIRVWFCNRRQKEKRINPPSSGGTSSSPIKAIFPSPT
Method in brief: (§1)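 A double-stranded random 35-nt library (300 ng, PCR-amplified) was incubated with 30 ng tagged POU-domain protein, with or without 28 ng coactivator protein, in 20 μL Tris–HCl pH 7.6 binding buffer for 20 min at RT. The proteins had been expressed in E. coli BL21, purified under denaturing conditions and renatured. Complex bands from native 6% PAGE were eluted and PCR-amplified over four rounds, then sequenced on Illumina. For binding preference, the percentage of sequenced 8-mers matching a motif pattern was calculated.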

[2] = biological target: T1, POU2 (OCT2 POU domain) (human, UniProt P09086 175-386); assay: as above; settings: protein: recombinant; dsDNA, one strand shown
T1 sequence: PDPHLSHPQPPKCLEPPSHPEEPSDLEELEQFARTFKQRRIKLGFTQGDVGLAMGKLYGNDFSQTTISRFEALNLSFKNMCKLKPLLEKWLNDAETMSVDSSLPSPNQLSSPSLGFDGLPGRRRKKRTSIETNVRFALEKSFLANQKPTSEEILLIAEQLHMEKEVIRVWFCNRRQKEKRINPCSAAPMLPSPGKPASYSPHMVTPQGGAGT
Method in brief: as §1

[3] = biological target: POU1 (OCT1 POU domain);BOB1 (OBF1, OCA-B) (human;human, UniProt P14859;Q16633 260-458;1-256, |); assay: EMSA-SELEX-seq; with BOB1 (ternary complex band); 20 mM Tris-HCl pH 7.6, 140 mM NaCl, 10% glycerol, 0.5 mM EDTA, 0.05% Triton X-100, 0.1 mg/mL BSA, 0.1 mg/mL poly(dI-dC), 5 mM DTT, room temperature, 20 min; high values mean tight binding; settings: protein: recombinant;recombinant; copies: 1;1; dsDNA, one strand shown
Method in brief: as §1

[4] = biological target: T2, POU2 (OCT2 POU domain);BOB1 (OBF1, OCA-B) (human;human, UniProt P09086;Q16633 175-386;1-256, |); assay: as above; settings: protein: recombinant;recombinant; copies: 1;1; dsDNA, one strand shown
T2 sequence 1: T1 sequence
T2 sequence 2: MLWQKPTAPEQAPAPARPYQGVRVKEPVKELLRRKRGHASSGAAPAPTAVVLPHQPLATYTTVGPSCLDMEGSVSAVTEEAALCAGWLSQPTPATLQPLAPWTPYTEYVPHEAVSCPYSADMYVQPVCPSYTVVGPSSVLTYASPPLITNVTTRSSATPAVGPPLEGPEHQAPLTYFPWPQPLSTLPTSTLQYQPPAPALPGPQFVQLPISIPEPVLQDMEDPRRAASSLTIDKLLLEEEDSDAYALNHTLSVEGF
Method in brief: as §1

Row | Sequence | binding signal [1] | binding signal [2] | binding signal [3] | binding signal [4]
1 | ATCTCAAC | 0.0252 % of ANNNNAAN 8-mers | 0.027 % of ANNNNAAN 8-mers | 0.0254 % of ANNNNAAN 8-mers | 0.0264 % of ANNNNAAN 8-mers
2 | ATTCGAAA | 0.0725 % of ANNNNAAN 8-mers | 0.0783 % of ANNNNAAN 8-mers | 0.0605 % of ANNNNAAN 8-mers | 0.0578 % of ANNNNAAN 8-mers
3 | AGTCTAAA | 0.037 % of ANNNNAAN 8-mers | 0.0501 % of ANNNNAAN 8-mers | 0.0398 % of ANNNNAAN 8-mers | 0.0504 % of ANNNNAAN 8-mers
4 | AAAGTAAG | 0.0641 % of ANNNNAAN 8-mers | 0.0685 % of ANNNNAAN 8-mers | 0.0851 % of ANNNNAAN 8-mers | 0.0834 % of ANNNNAAN 8-mers
5 | AGCTTAAC | 0.0194 % of ANNNNAAN 8-mers | 0.0219 % of ANNNNAAN 8-mers | 0.0195 % of ANNNNAAN 8-mers | 0.0165 % of ANNNNAAN 8-mers
6 | ACTACAAC | 0.0122 % of ANNNNAAN 8-mers | 0.0196 % of ANNNNAAN 8-mers | 0.0164 % of ANNNNAAN 8-mers | 0.0173 % of ANNNNAAN 8-mers
7 | AGCATAAC | 0.082 % of ANNNNAAN 8-mers | 0.099 % of ANNNNAAN 8-mers | 0.0207 % of ANNNNAAN 8-mers | 0.038 % of ANNNNAAN 8-mers
8 | ACCTTAAA | 0.021 % of ANNNNAAN 8-mers | 0.023 % of ANNNNAAN 8-mers | 0.0375 % of ANNNNAAN 8-mers | 0.0173 % of ANNNNAAN 8-mers
9 | ACTCGAAG | 0.0187 % of ANNNNAAN 8-mers | 0.0207 % of ANNNNAAN 8-mers | 0.0168 % of ANNNNAAN 8-mers | 0.0182 % of ANNNNAAN 8-mers
10 | AGACGAAG | 0.0198 % of ANNNNAAN 8-mers | 0.019 % of ANNNNAAN 8-mers | 0.0203 % of ANNNNAAN 8-mers | 0.0272 % of ANNNNAAN 8-mers
11 | ACATTAAG | 0.095 % of ANNNNAAN 8-mers | 0.0875 % of ANNNNAAN 8-mers | 0.0539 % of ANNNNAAN 8-mers | 0.0487 % of ANNNNAAN 8-mers
12 | AACTTAAC | 0.0294 % of ANNNNAAN 8-mers | 0.0288 % of ANNNNAAN 8-mers | 0.0234 % of ANNNNAAN 8-mers | 0.0248 % of ANNNNAAN 8-mers
13 | ACGTGAAA | 0.0374 % of ANNNNAAN 8-mers | 0.0386 % of ANNNNAAN 8-mers | 0.0386 % of ANNNNAAN 8-mers | 0.0297 % of ANNNNAAN 8-mers
14 | AACGGAAG | 0.0168 % of ANNNNAAN 8-mers | 0.0259 % of ANNNNAAN 8-mers | 0.0164 % of ANNNNAAN 8-mers | 0.0206 % of ANNNNAAN 8-mers
15 | AACAGAAT | 0.0645 % of ANNNNAAN 8-mers | 0.0679 % of ANNNNAAN 8-mers | 0.0507 % of ANNNNAAN 8-mers | 0.0594 % of ANNNNAAN 8-mers
16 | ACGCCAAA | 0.0133 % of ANNNNAAN 8-mers | 0.0219 % of ANNNNAAN 8-mers | 0.016 % of ANNNNAAN 8-mers | 0.0223 % of ANNNNAAN 8-mers

Row | Sequence | binding signal [1] | binding signal [2] | binding signal [3] | binding signal [4]
17 | AGCAGAAC | 0.0179 % of ANNNNAAN 8-mers | 0.0299 % of ANNNNAAN 8-mers | 0.0211 % of ANNNNAAN 8-mers | 0.014 % of ANNNNAAN 8-mers
18 | AAAGAAAC | 0.0355 % of ANNNNAAN 8-mers | 0.0339 % of ANNNNAAN 8-mers | 0.0433 % of ANNNNAAN 8-mers | 0.0371 % of ANNNNAAN 8-mers
19 | AATGTAAG | 0.104 % of ANNNNAAN 8-mers | 0.106 % of ANNNNAAN 8-mers | 0.089 % of ANNNNAAN 8-mers | 0.0958 % of ANNNNAAN 8-mers
20 | ATATTAAT | 0.424 % of ANNNNAAN 8-mers | 0.558 % of ANNNNAAN 8-mers | 0.142 % of ANNNNAAN 8-mers | 0.177 % of ANNNNAAN 8-mers
21 | AGTTCAAA | 0.0355 % of ANNNNAAN 8-mers | 0.0357 % of ANNNNAAN 8-mers | 0.0386 % of ANNNNAAN 8-mers | 0.0421 % of ANNNNAAN 8-mers
22 | AACACAAA | 0.0454 % of ANNNNAAN 8-mers | 0.0443 % of ANNNNAAN 8-mers | 0.0648 % of ANNNNAAN 8-mers | 0.0438 % of ANNNNAAN 8-mers
23 | AAGCTAAA | 0.0347 % of ANNNNAAN 8-mers | 0.0449 % of ANNNNAAN 8-mers | 0.0453 % of ANNNNAAN 8-mers | 0.0347 % of ANNNNAAN 8-mers
24 | AGGTGAAA | 0.0587 % of ANNNNAAN 8-mers | 0.0466 % of ANNNNAAN 8-mers | 0.0601 % of ANNNNAAN 8-mers | 0.0471 % of ANNNNAAN 8-mers
25 | AGCAGAAG | 0.0233 % of ANNNNAAN 8-mers | 0.0207 % of ANNNNAAN 8-mers | 0.0308 % of ANNNNAAN 8-mers | 0.0264 % of ANNNNAAN 8-mers
26 | AGCTAAAT | 0.0652 % of ANNNNAAN 8-mers | 0.0633 % of ANNNNAAN 8-mers | 0.0738 % of ANNNNAAN 8-mers | 0.0479 % of ANNNNAAN 8-mers
27 | AGCCTAAC | 0.0153 % of ANNNNAAN 8-mers | 0.0144 % of ANNNNAAN 8-mers | 0.0109 % of ANNNNAAN 8-mers | 0.0157 % of ANNNNAAN 8-mers
28 | AGGCAAAG | 0.146 % of ANNNNAAN 8-mers | 0.0783 % of ANNNNAAN 8-mers | 0.258 % of ANNNNAAN 8-mers | 0.13 % of ANNNNAAN 8-mers
29 | ATTCAAAC | 0.153 % of ANNNNAAN 8-mers | 0.15 % of ANNNNAAN 8-mers | 0.199 % of ANNNNAAN 8-mers | 0.125 % of ANNNNAAN 8-mers
30 | ACTCTAAT | 0.0488 % of ANNNNAAN 8-mers | 0.0604 % of ANNNNAAN 8-mers | 0.0316 % of ANNNNAAN 8-mers | 0.0405 % of ANNNNAAN 8-mers
31 | ACCGTAAA | 0.0244 % of ANNNNAAN 8-mers | 0.0253 % of ANNNNAAN 8-mers | 0.0226 % of ANNNNAAN 8-mers | 0.0173 % of ANNNNAAN 8-mers
32 | ACGCCAAT | 0.0137 % of ANNNNAAN 8-mers | 0.0184 % of ANNNNAAN 8-mers | 0.0195 % of ANNNNAAN 8-mers | 0.0256 % of ANNNNAAN 8-mers
